Results on 32 molecules are retold here after PubChem BioAssay (NCATS).

Inconclusive results are not listed. Entries that show only a call come without a potency. Unmarked numbers belong to inactive results. Active and inactive are the calls of the source. The call rests on the fitted dose curve; in most records, active means well fitted cell-killing curve with a large enough effect; inconclusive means small, poorly fitted or top-dose-only effect, or effect the other way; inactive means flat fitted curve, though single readings scatter.
Potency means the concentration at half of the fitted maximal effect.

The first assay concerns HeLa. Kind of assay: Primary qHTS to identify gynecologic anti-cancer compounds using libraries of approved drugs and bioactive compounds (AID 1345084). Further: nearly all actives have a fitted effect of over 55% in size. The settings on record: Gynecologic cancer cell panel viability, ATPlite luminescence, 48 h; series mostly up to 57.5 µM. In short, it runs like this: (§1)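 Cells, 1,000 per well, were allowed to settle for 16 h at 37 C before compound addition. Five concentrations were tested for 48 h, and viability was read by ATPlite luminescence after 15 min at room temperature.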
In general terms: qHTS replaces the single test concentration by a dilution series.
Consider `O=C(O)CCCCCC[C@H]1C(=O)NC(=O)N1CC[C@@H](O)C1CCCCC1`, for which the Potency result was “inactive”.

`CCC(O)(C(=O)OCc1ccccc1NC(=O)CCC(=O)O)C(C)O` (configuration not stated): the Potency entry is “inactive”.

Consider `COC(=O)C[C@H]1[C@]2(C)C3=C(C)[C@H](c4ccoc4)C[C@H]3O[C@@H]2[C@H](OC(C)=O)C2[C@](C)(C(=O)OC)C=CC(=O)[C@@]21C` (some centres not stated), for which the Potency result was “inactive”.

As to `C=C(C(=O)O)[C@H]1C[C@]2(C)[C@@H](O)CC[C@]23O[C@H]1C[C@@H]3C`, the Potency entry is “inactive”.

Turning to `COc1c(/C=C/C(C)(C)O)ccc2c1C(=O)OCc1cc(C)cc(O)c1O2`, the Potency entry is “inactive”.

With `Cc1cc(C)c(CNC(=O)c2cc(-c3ccc(CN4CCOCC4)cc3)cc3c2cnn3C2CCCC2)c(=O)[nH]1`, the Potency result was “inactive”.

In the case of `O=C(O)c1ccc(CN2CCC(CN[C@@H]3C[C@H]3c3ccccc3)CC2)cc1`, the Potency entry is “inactive”.

Turning to `COc1ccc(N2CCOCC2)c2sc(NC(=O)N3CCC(C)(O)CC3)nc12`, the Potency entry was “inactive”.

In the case of `CCC(COC)n1nnc2c(Nc3ccc(OC)cc3C)nc(C)cc21` (configuration not stated), the Potency entry is “inactive”.

Turning to `CC(=O)OC1C[C@@]2(C)[C@@H](CC[C@@H](C)[C@]23Cc2c(O)cc4c(c2O3)CNC4=O)C(C)(C)[C@@H]1O` (some centres not stated), the Potency entry was “inactive”.

Take `OC/C=C/C=C/[C@H]1Cc2cc(O)cc(O)c2O1`: the Potency result is “inactive”.

Take `C/C=C/C1=CC2=C(CO1)C(=O)C(C)(O)C(OC(=O)c1c(C)cc(OC)cc1O)C2` (configuration not stated): the Potency result was “inactive”.

For a further assay, the system named is Hek293T. The description is as above. The settings on record: Gynecologic cancer cell panel viability, ATPlite luminescence, 48 h, control line for the selectivity index; series mostly up to 57.5 µM. In short, it runs like this:
as §1
On to `C=C1[C@@H]2CC[C@@H]3[C@@](CCC4C(C(=O)O)(C(=O)O)C[C@@H](O[C@@H]5O[C@H](CO)[C@@H](O)[C@H](O)[C@H]5OC(=O)CC(C)C)C[C@]43C)(C2)[C@H]1O` (some centres not stated), for which the Potency entry was “inactive”.

Regarding `N[C@@]1(C(=O)O)CC[C@H]2[C@H](C(=O)O)[C@H]21`, the Potency result is “inactive”.

`C[C@@H]1O[C@@H](O[C@H]2[C@@H]3C=CO[C@@H](O[C@@H]4O[C@H](CO)[C@@H](O)[C@H](O)[C@H]4O)[C@@H]3[C@@]3(CO)O[C@@H]23)[C@H](OC(=O)/C=C/c2ccccc2)[C@H](O)[C@H]1O`: the Potency result was “inactive”.

On to `C[C@@H]1CC[C@]2(C(=O)O[C@@H]3O[C@H](CO)[C@@H](O)[C@H](O)[C@H]3O)CC[C@]3(C)C(=CCC4[C@@]5(C)C[C@@H](O)[C@H](O)[C@](C)(C(=O)O)C5CC[C@]43C)[C@@H]2[C@]1(C)O` (some centres not stated), for which the Potency result is “inactive”.

Consider `C=C1CN(Cc2ccc(C(=O)Nc3ccccc3N)cc2)C(=O)c2ccccc21`, for which the Potency is 2.24 µM (active).

As for `COc1ccc(C(=O)n2c(C)c(Cc3cccc(O[C@@H](C)C(=O)O)c3)c3cc(OC(F)(F)F)ccc32)cc1`, the Potency entry is “inactive”.

Consider `Cc1ccc([N+](=O)[O-])cc1S(=O)(=O)N(C)/N=C/c1cnc2ccc(Br)cn12`, for which the Potency is 0.316 µM (active).

Consider `C[C@@H]1O[C@@H](O[C@@H]2[C@@H](O)[C@H](O[C@H]3CC[C@@]4(C)C(CC[C@]5(C)C4CC=C4[C@@H]6CC(C)(C)CC[C@]6(C(=O)O[C@@H]6O[C@H](CO)[C@@H](O)[C@H](O)[C@H]6O)CC[C@]45C)C3(C)C)O[C@H](C(=O)O)[C@H]2O)[C@H](O)[C@H](O)[C@H]1O` (some centres not stated), for which the activity change, negative = cytotoxicity was 5.01% [at 11.6 µM].

On to `CCOC(=O)C(CCc1ccccc1)NC(C)C(=O)N1C(=O)N(C)CC1C(=O)O` (configuration not stated), for which the Potency result is “inactive”.

As for `CC1=CCC2C(C)(C)CCC[C@]2(C)[C@@]12CC[C@](C)(CC(=O)O)O2` (some centres not stated), the Potency entry was “inactive”.

Take `CC1CCC2C(C)(C)[C@@H](O)CC[C@]2(C)C12Cc1c(O)cc3c(c1O2)CN(C(CCC(=O)O)C(=O)O)C3=O` (some centres not stated): the Potency result was “inactive”.

On to `Cc1cc(NC(=O)Nc2ccc(F)c(F)c2)n(-c2ccccc2)n1`, for which the Potency result is “inactive”.

As for `CC(/C=C/C1=CC2=CC(=O)C(C)(O)C(O)C2=CO1)=C\C(C)CCO` (configuration not stated), the Potency result is “inactive”.

For `Cn1c(=O)cc(N2CCCC(N)C2)n(Cc2cc(F)ccc2C#N)c1=O` (configuration not stated), the Potency result is “inactive”.

With `COc1c(Nc2ncc(Cl)c(N[C@H]3[C@@H](C(N)=O)[C@@H]4C=C[C@H]3C4)n2)ccc2c1CC[C@@H](N1CCOCC1)CC2`, the Potency result is “inactive”.

Take `CNC(=S)NS(=O)(=O)c1cc(CCNC(=O)c2cc(Cl)ccc2OC)ccc1OC`: the Potency entry was “inactive”.

With `COc1ccc(CC2NCCc3c2[nH]c2ccc(C)cc32)cc1OC` (configuration not stated), the Potency entry is “inactive”.

For `Cc1cccc(C)c1-n1c(=O)c2cnc(Nc3ccc(N4CCN(C)CC4)cc3)nc2n2c3ccccc3nc12`, the Potency is 3.55 µM (active).

Take `NC1CCC(Nc2cc(-c3cccc(NCc4cccc(F)c4)n3)c(Cl)cn2)CC1` (configuration not stated): the Potency was 1 µM (active).

Regarding `C=C[C@]1(C)C[C@H](O)[C@@H]2[C@H](OC(=O)[C@@H]2C)C1/C(C)=C/O[C@@H]1O[C@H](CO)[C@@H](O)[C@H](O)[C@H]1O` (some centres not stated), the Potency result is “inactive”.
